Assay outcomes deposited in PubChem by National Center for Advancing Translational Sciences (NCATS).
Lassa entry inh – blocks Lassa virus binding to or entry into cells; Lassa virus pseudotype entry inhibition, cell reporter; Potency, µM (top dose mostly 37.9 µM), without a hit: at the top dose activity change, negative = inhibition, hits mostly inhibitors; hit rate 1.2% among 300,000; calls by dose curve; tested in HEK293 cells; further: potency means the concentration at half of the fitted maximal effect; nearly all actives have a fitted effect of over 50% in size
Marburg entry inh – blocks Marburg virus binding to or entry into cells; Marburg virus pseudotyped entry inhibition, cell reporter; Potency, µM (top dose mostly 37.8 µM), for inactives: at the highest dose activity change, negative = inhibition, usual class: inhibitors; hit rate 1.8% among 300,000; AID 540276; calls by dose curve; tested in HEK293 cells; further: potency means the concentration at half of the fitted maximal effect
HCMV antiviral – inhibitors of human cytomegalovirus | HFF cells, HCMV-luciferase reporter, 72 h; stronger effect = lower value | activity change, negative = inhibition, % at 57.5 µM | hit rate 4.5% among 410,000 | AID 1259415; in the data active means activity change below about -60%; inconclusive means no clear call, values can overlap the other calls; inactive means above about -39%
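Screen run at 2 compound doses on HFFs infected with reporter HCMV, MOI 1 PFU/cell. Luciferase activity from cell lysates at 72 h post infection gave inhibition relative to buffer-only and Salinomycin wells.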
FMDV inh – antivirals against foot and mouth disease virus; hit rate 1.2% among 410,000; Potency, µM (titrated, usually from 57.9 µM), for inactives: at the highest dose activity change, negative = inhibition, usual class: inhibitors; FMDV antiviral cell-based qHTS; calls by dose curve; tested in HEK293T cells; further: read-out not given here; potency means the concentration at half of the fitted maximal effect; nearly all actives have a fitted effect of over 45% in size
* marks the source's active call; other numbers are inactive results; ? = inconclusive; · = no result given; [ ] = remark or other dose. The list is not random: actives were taken first. Their share in the collection is about 6.2%. On the % scale 0 is the no-effect control and ±100 the full control effect.

SMILES	Lassa entry inh	Marburg entry inh	HCMV antiviral	FMDV inh
COc1cccc(NC(=O)CSc2nnc(-c3cc(C)n(-c4ccccc4)c3C)o2)c1	14%	?	·	13µM*
Cc1cc(C)nc(-n2nc(C)c(Br)c2Nc2ccc(Br)cc2)n1	-12%	-42%	-21	8%
Cc1cc(C)c(/C=C/c2onc(C)c2S(=O)(=O)N2CCC(C(=O)NCc3ccco3)CC2)c(C)c1	-16%[46.1 µM]	·	-39	-20%
Cc1cccc(COCC(Cc2ccccc2)N2CCN(C(=O)c3cccc(Cl)c3)CCC2=O)c1 (configuration not stated)	5.2µM*	-13%	3	-7%
COc1ccccc1CN(Cc1cc2cc(C)cc(C)c2[nH]c1=O)Cc1nnnn1CC1CCCO1 (configuration not stated)	?	10µM*	7	·
COc1ccc(-c2cc(C(F)(F)F)nc(N3CCN(C)CC3)n2)cc1OC	-27%	12µM*	14	?
O=C(Nc1cccc(S(=O)(=O)NC2=NCCC2)c1)c1ccc(F)cc1	·	·	?	-16%
COc1cc(/C=C(\C#N)C(=O)NC2CCCCC2C)ccc1OS(=O)(=O)c1ccc(C)cc1 (configuration not stated)	?	-4%	-35	25µM*
Cc1cccc(-n2c(=O)c3c(c4cc(C)ccc4n3C)n(CC(=O)NCC3CCCO3)c2=O)c1 (configuration not stated)	-1%[46.1 µM]	·	-106*	0%
COc1ccc(-c2cc(=O)oc3cc(OCC(C)=O)ccc23)cc1	?	?	14	-18%
CCN(CC)S(=O)(=O)c1ccc(C(=O)NCc2cccs2)cc1	2.9µM*	10%	-23	1%
CCCCc1ccc(C2C3=C(CC(C)(C)CC3=O)NC3=C2C(=O)c2ccccc23)cc1 (configuration not stated)	?	?	-86*	-9%
Cc1ccc(/C=C2/NC(=O)N(Cc3ccccc3)C2=O)s1	?	2%	57	0%
Cc1c(F)cccc1NC(=O)C1CCCN1S(=O)(=O)c1ccc(F)cc1 (configuration not stated)	11%[46.1 µM]	-5%[46.1 µM]	-10	?
O=S(=O)(c1ccccc1)N1N=C(c2ccccc2)CC1c1ccccc1 (configuration not stated)	0%	?	-74*	-22%
CC(C)C[C@@H](COCc1ccc(Cl)cc1)N1CCN(C(=O)c2ccc(C(F)(F)F)cc2)CCC1=O	·	·	-2	-20%
N[C@H](C(=O)O)[C@H](Cc1ccccc1)C(=O)O	-1%	14%	·	·
Cc1cc(C)c(C2=NOC3C4CCC(C4)C23)c(C)c1 (configuration not stated)	-7%	3%	-63*	-21%
Cc1n[nH]c(C)c1S(=O)(=O)N(CC(=O)Nc1ccc(C(F)(F)F)cc1)c1ccc(C(C)C)cc1	-6%[46.1 µM]	?	-96*	-27%
CCN(CC)S(=O)(=O)c1cc(NC(=O)C2CCN(c3ncnc4sc(C)c(C)c34)CC2)ccc1Cl	?	3.5µM*	-82*	8.9µM*
Cc1cccn2c(=O)c(/C=C(\C#N)C(=O)NC3CCS(=O)(=O)C3)c(N3CCC(C)CC3)nc12 (configuration not stated)	0%	-6%	2	-14%
CC(C)NC(C)Cc1ccc(I)cc1 (configuration not stated)	9%	16µM*	-33	-21%
COc1ccc2cc3cc(C(=O)NCc4ccc5c(c4)OCO5)oc3nc2c1	0.82µM*	?	-23	2%
COc1ccc(CCNC(=O)CC(=O)N/N=C/c2ccc(C(=O)O)cc2)cc1OC	-2%	-4%	-12	12%
Cn1c(-c2cccc(C(F)(F)F)c2)cc2cnc(Nc3cccc(Oc4ccccc4)c3)cc21	·	·	-11	·
SMILES	Lassa entry inh	Marburg entry inh	HCMV antiviral	FMDV inh
O=Cc1ccc(N2Cc3ccccc3C2)cc1	?	1.3µM*	60	13%
COc1ccc(C2=NCC(C)n3c2c2ccc(C(F)(F)F)cc2[n+]3[O-])cc1 (configuration not stated)	·	·	3	·
NC(=O)N=Nc1c2[nH]c3ccccc3nc-2c2ccccc12	?	?	-99*	?
CNC(=O)c1cc(S(=O)(=O)NCc2ccncc2)ccc1OC	·	·	?	-14%
CC12Cc3cnoc3C=C1CCC1C2CCC2(C)C1CCC2(C)O (configuration not stated)	?	-18%	-34	35µM*
COc1ccc(CCNC(=O)CN2C(=O)COc3ccc(S(=O)(=O)N4CCCCCC4)cc32)cc1OC	?	-13%[46.1 µM]	-10	?
COc1ccccc1NS(=O)(=O)c1ccc2oc(SCc3ccc(F)cc3)nc2c1	?	?	-37	?
Cc1ccc(NC(=S)NC2CCN(Cc3ccccc3)CC2)cc1	3%	-16%	?	-24%
Cn1c(=O)c2c(nc(NCC3CCCC(CN)C3)n2Cc2ccc(Cl)cc2Cl)n(C)c1=O (configuration not stated)	·	·	-99*	-14%
S=C(NCc1ccccc1)NNc1nc2ccccc2[nH]1	?	?	-70*	-4%
CC(C)c1ccc(NC(=O)C2C3C=CC4(O3)C2C(=O)N(CCCN2CCCCC2)C4C(=O)NC2CCCCC2)cc1 (configuration not stated)	·	3%[46.1 µM]	-77*	-10%
O=C(CN1C(=O)C2(SCC(=O)N2c2ccc(F)c(F)c2)c2ccccc21)Nc1cccc(Cl)c1 (configuration not stated)	-27%[46.1 µM]	·	-93*	?
COCCCNC(=O)c1c(-c2ccccc2)c(-c2ccccc2)nn(C)c1=O	-14%[46.1 µM]	10%[46.1 µM]	?	-7%
CCCCN(CC)CCCNC(=O)CS(=O)(=O)Cc1nc(-c2ccc(C)cc2)oc1C	?	-1%[46.1 µM]	?	-24%
N#CCCCc1cn(-c2nc3ccccc3s2)nn1	·	·	56	24%
CC(=O)c1ccc(OCC(=O)Nc2ccccc2N2CCCC2)cc1	-16%[46.1 µM]	-35%[46.1 µM]	-83*	-4%
CCc1nc(SCC(=O)N2CCCc3ccccc32)c2oc3ccccc3c2n1	18µM*	?	-19	-1%
O=C(c1cc(-c2ccc(Br)cc2)n[nH]1)N1CCN(S(=O)(=O)c2ccc(Br)cc2)CC1	4%[46.1 µM]	·	?	-16%
O=C1c2cccc3c([N+](=O)[O-])ccc(c23)C(=O)N1c1ccc(Cl)cn1	?	?	-105*	25µM*
CS(=O)(=O)c1ccc(C(=O)OCC(=O)N2CCOCC2)cc1[N+](=O)[O-]	·	·	-80*	?
COC(=O)N1CCC2(CCN(Cc3cc(C(F)(F)F)cc(C(F)(F)F)c3)CC2)CC1	·	·	·	-19%
CCCNC(=O)C1(C)CCN(C(=O)c2ccc(F)c(Cl)c2)C1 (configuration not stated)	·	·	-7	-18%
COC(=O)c1cc2oc3ccccc3c2n1CC(=O)Nc1cc(OC)cc(OC)c1	·	-1%[46.1 µM]	?	24%
COc1ccc(/C=C2/SC(=S)N(CCC(=O)O)C2=O)cc1	51%[14.3 µM]	-30%	-32	?
Cc1cc(C(=O)N2CCCC(C(=O)c3ccc4ccccc4c3)C2)nn1C (configuration not stated)	?	?	-21	-29%
CC(C)Cn1c(N)c(C(=O)COC(=O)c2ccccc2F)c(=O)n(C)c1=O	-25%[46.1 µM]	-1%[46.1 µM]	-21	-5%
CC(=O)c1cccc(NC(=O)c2sc(-n3nc(C)c(CCC(C)C)c3C)nc2C)c1	-1%[46.1 µM]	-13%[46.1 µM]	-25	-2%
